# Reference: PubChem BioAssay AID1851 (National Center for Advancing Translational Sciences (NCATS), 2009)
# Where “and” joins values, the source holds several entries; their conditions need not be identical. Equal values may be shown once. About 4,000 (25%) of roughly 16,000 compounds were called active. Not shown: some 26% with an inconclusive outcome. These entries were drawn from the full list. Unmarked numbers belong to inactive results. Calls come from the whole dose curve; as a rule, active = well fitted curve in the direction sought with a large enough effect; inconclusive = small, poorly fitted or top-dose-only effect, or effect the other way; inactive = no such curve, though single readings can be large or run the other way.
# Target: Cytochrome P450 2C9 (Homo sapiens) (UniProt P11712)
# Assay: Cytochrome panel assay with activity outcomes
# Settings: recombinant CYP, pro-luciferin dealkylation, luminescence, p450-cyp2c9; series mostly up to 57.1 µM
# % is set by controls: 0 for no effect and ±100 for the full control effect.
# Cytochrome P450 2C9 (Homo sapiens), sequence (P11712 whole entry, looked up): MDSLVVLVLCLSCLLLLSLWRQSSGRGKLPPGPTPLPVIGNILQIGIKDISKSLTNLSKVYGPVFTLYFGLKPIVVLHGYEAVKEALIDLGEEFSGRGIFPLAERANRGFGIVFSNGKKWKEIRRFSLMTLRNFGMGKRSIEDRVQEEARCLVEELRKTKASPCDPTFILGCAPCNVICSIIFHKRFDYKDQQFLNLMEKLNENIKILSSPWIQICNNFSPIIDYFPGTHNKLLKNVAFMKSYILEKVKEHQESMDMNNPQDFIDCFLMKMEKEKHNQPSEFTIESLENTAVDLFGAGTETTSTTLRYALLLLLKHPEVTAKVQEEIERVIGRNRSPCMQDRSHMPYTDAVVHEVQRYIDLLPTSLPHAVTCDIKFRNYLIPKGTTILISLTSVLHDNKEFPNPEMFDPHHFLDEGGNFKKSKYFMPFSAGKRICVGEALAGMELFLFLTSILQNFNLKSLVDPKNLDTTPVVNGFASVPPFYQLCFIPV
SMILES,AC50,"activity, negative = inhibition"
CC(C)(C)c1ccc(OCC(=O)O)c(Cl)c1,,-19.9% [at 11.4 µM]
CC(=O)NC1(c2cccc(F)c2)CCN(CC(=O)NC2CCCCC2)CC1,inactive,
CCOC(=O)CSc1nnc(Cc2cc(=O)[nH]c(=O)[nH]2)n1-c1cccc(OC)c1,inactive,
CC(=O)Nc1nnc(SCc2ccc(F)cc2)s1,inactive,
CCc1ccc(N2CC(C(=O)N/N=C/c3cccc([N+](=O)[O-])c3)CC2=O)cc1 (stereo not drawn),3.55 µM (active),
COc1cccc(Nc2ncc3nc(CCc4ccccc4)c(=O)n(Cc4cccs4)c3n2)c1,inactive,
CCOC(=O)C1=C(C)NC2=C(C(=O)C(C(=O)OCC)C(c3ccc(OC)cc3)C2)C1c1ccccn1 (stereo not drawn),8.91 µM (active),
CC(C)(CC(=O)Nc1ccccc1)C(=O)O,,4.33% [at 11.4 µM]
CON(C)C(=O)c1nnc2c(n1)[nH]c1ccccc12,,-19% [at 11.4 µM]
CC(C)(C)NC(=O)C(c1ccccn1)N(C(=O)C1CSC(=O)C1)c1ccc(F)cc1 (stereo not drawn),inactive,
CO[C@H]1COC(=O)C/C=C\[C@@H](C)COC(=O)[C@@H](CCSC)NC(=O)C/C=C\[C@@H]1C,,-2.93% [at 11.4 µM] and 12.5% [at 11.4 µM]
CNC(=O)c1c(I)c(C(=O)NCC(=O)Nc2c(I)c(C(=O)O)c(I)c(C(=O)NCCO)c2I)c(I)c(N(C)C(C)=O)c1I,,-7.59% [at 25.6 µM]
CC1CCC(NC(=O)CC(C)(C)Cc2nc3ccccc3c(=O)[nH]2)CC1 (stereo not drawn),3.55 µM (active),
O=C(CSc1nnc(SCc2cccc3ccccc23)s1)c1ccc2c(c1)OCO2,4.47 µM (active),
CCCS(=O)(=O)N1CCN(CC2CC=CCC2)CC1 (stereo not drawn),inactive,
COc1cccc(Cn2c(=O)c(-c3cccc(C#N)c3)nc3cnc(Nc4ccccc4)nc32)c1,inactive,
CC1(C)CC(=O)c2cn3ncnc3nc2C1,inactive,
Cc1ccc(C(=O)NC(=S)Nc2ccc(S(=O)(=O)N3CCN(C)CC3)cc2)cc1,14.1 µM (active),
N[C@@](CCc1ccccc1)(C(=O)O)c1ccccc1,,-3.36% [at 11.4 µM]
COc1ncc2nc(-c3ccc(F)cc3)c(=O)n(Cc3ccc(F)cc3)c2n1,inactive,
CCOC(=O)c1[nH]c2cc(OC)c(OC)cc2c1NC(=O)c1nonc1C,0.708 µM (active),
Cc1ccc(CNCC(O)(c2ccc(F)cc2)c2ccc(F)cc2)cc1,25.1 µM (active),
Cc1nc2cnc(Oc3cccc(Cl)c3)nc2n(CCc2ccccc2)c1=O,inactive,
CCC(C)C(NC(=O)OCc1ccccc1)C(=O)OCN1C(=O)c2ccccc2C1=O (stereo not drawn),12.6 µM (active),

SMILES,AC50,"activity, negative = inhibition"
Cc1cc(-c2cc(-c3ccc(Cl)cc3)nc(N)c2C#N)co1,11.2 µM (active),
COc1ccccc1CN1CCC2(CC1)CCN(S(=O)(=O)c1ccccc1)CC2,inactive,
C#CCSc1n[nH]c(-c2ccco2)n1,,0.366% [at 11.4 µM]
OCCN1CCN(C(=S)c2ccc(Br)cc2)CC1,inactive,
Cn1nc(C(F)(F)F)c(C(=O)Nc2ccc(F)cc2F)c1Sc1ccc(C(F)(F)F)cc1,4.47 µM (active),
CN(C)c1ccc(N=C/C=C2\N(C)c3ccccc3C2(C)C)cc1,inactive,
O=C(NCCNC[C@@H](O)COc1ccc(O)cc1)N1CCOCC1,inactive,
O[C@@H](C1=C/C(=C\c2ccncc2)c2ccccc21)c1ccncc1,0.1 µM (active),
O=C(CCN1C(=O)C2C3C=CC(C3)C2C1=O)Nc1c(F)cccc1F (stereo not drawn),inactive,
COc1cccc(-c2nccc(NC3CCNCC3)n2)c1,,9.19% [at 2.29 µM]
Cc1ccc(S(=O)(=O)/N=C2/NC(=O)/C(=C/c3cccnc3)S2)cc1,0.0794 µM (active),
CC(C)(C)C(=O)N1CCC(O)(CS(=O)(=O)Cc2ccc(Cl)cc2)CC1,inactive,
Cc1ccccc1OCC(=O)Nc1ccc(N2CCN(C(=O)C(C)C)CC2)c(Cl)c1,3.98 µM (active),
CNc1ncnc2ccc(-c3ccccc3CN(C)C)cc12,,-7.28% [at 2.29 µM]
OCCN1CCN(CC/C=C2\c3ccccc3Sc3ccc(C(F)(F)F)cc32)CC1,inactive,
c1cc(CNCCCN2CCOCC2)ccn1,inactive,
COc1ccccc1N1CCN(CCCCN2C(=O)c3ccccc3C2=O)CC1,inactive,
CCCCC1CCC(c2nc(-c3ccccn3)no2)CC1 (stereo not drawn),14.1 µM (active),
CCOC(=O)C(C)CC(C)C(=O)N1CCOCCN(C(=O)C(C)CC(C)C(=O)OCC)CCOCC1 (stereo not drawn),inactive,
C=CCn1c(-c2cccn(Cc3ccccc3)c2=O)n[nH]c1=S,inactive,
O=C(COc1ccccc1Cl)NC(=S)Nc1cccc(NC(=O)c2ccccc2Cl)c1,0.794 µM (active),
CCCn1cnc2c(SCC(=O)O)nc(N)nc21,,3.25% [at 11.4 µM]
Cc1ccc(C(C(=O)NCc2ccco2)N(C(=O)CNC(=O)c2cccs2)c2ccc(C)cc2)cc1 (stereo not drawn),inactive,
C=CCSc1nc2ccccc2n1C(=O)/C=C/c1cc(OC)c(OC)c(OC)c1,7.94 µM (active),

SMILES,AC50,"activity, negative = inhibition"
CN(C)C(=O)c1ccc(-c2cc(NCc3ccccc3)ncn2)cc1,,6.12% [at 2.29 µM]
O=c1[nH]c2cc(Cl)ccc2c(O)c1-c1cccc(Oc2ccccc2)c1,inactive,
CCc1ccc2c(c1)c(N=NC1=NC(=O)CS1)c(O)n2CC,12.6 µM (active),
O=C1CC(c2ccc(F)cc2)Cc2nc(NCC3CCCO3)ncc21 (stereo not drawn),12.6 µM (active),
CCNc1ncc2nc(-c3ccc(OC)cc3)c(=O)n(Cc3cccc(OC)c3)c2n1,inactive,
COc1ccc(NC(=O)N2CCC3(CC2)CCN(S(=O)(=O)c2ccccc2)CC3)cc1,inactive,
CC(=O)O[C@]1(C)N=NC2(CCCCC2)O1,,16.8% [at 11.4 µM]
CCOC(=O)C1CCCN(C(=O)c2cc3nc(-c4ccc5c(c4)OCO5)cc(C(F)(F)F)n3n2)C1 (stereo not drawn),6.31 µM (active),
Cc1noc(C)c1-c1nc(Nc2ccccc2)c2ccccc2n1,,2.16% [at 2.29 µM]
CCOC(=O)Nc1ccc(C(=O)NCC2CCCO2)cc1 (stereo not drawn),inactive,
Cc1ccc(C(=O)C2=C(O)C(=O)N(CCCn3ccnc3)C2c2ccc(OC(C)C)cc2)o1 (stereo not drawn),11.2 µM (active),
CN(C)c1ccc(-c2cc(NCc3cccnc3)ncn2)cc1,,-1.19% [at 2.29 µM]
COc1cccc(/C(O)=C2/C(=O)C(=O)N(Cc3cccnc3)C2c2ccco2)c1 (stereo not drawn),0.398 µM (active),
COc1cc(CN2CCCCC2)cc2cc(C(=O)O)c(=O)oc12,,15.6% [at 11.4 µM]
C/C(=N/O)[C@@H]1C[C@H](CC(=O)O)C1(C)C,,-6.68% [at 11.4 µM]
COc1ccccc1-c1nc(NCCN2CCOCC2)c2ccccc2n1,,14% [at 2.29 µM]
O=C(C[C@@H]1C=Cc2ccccc2N1C(=O)c1ccccc1)c1ccccc1,2.51 µM (active),
Cc1cc(C)c2cc(CN(Cc3nnnn3Cc3ccc(F)cc3)C3CCCC3)c(=O)[nH]c2c1,7.08 µM (active),
Cn1c(=O)[nH]c(=O)c2c1nc(CN(Cc1ccccc1)Cc1ccccc1)n2CCN1CCOCC1,15.8 µM (active),
COc1ccc(-c2nc3cnc(Nc4cccc(OC)c4)nc3n(Cc3cccs3)c2=O)cc1,inactive,
CC(C)(C)CC(C)(C)c1ccc(OCOCCOCCO)c(Cc2cc(C(C)(C)CC(C)(C)C)cc(Cc3cc(C(C)(C)CC(C)(C)C)ccc3OCOCCOCCO)c2OCOCCOCCO)c1,inactive,
CCCCOc1ccc(CC(=O)NO)cc1,inactive,
CC(C)Oc1ccc(C(=O)Nc2ccc(NC(=O)c3ccco3)c(Cl)c2)cc1,14.1 µM (active),
COc1ccccc1CNc1ncnc2ccc(-c3cccnc3)cc12,,6.62% [at 2.29 µM]

SMILES,AC50,"activity, negative = inhibition"
CC1(C)OCC([C@H](O)C2=CCCCC2=O)CO1,,2.86% [at 11.4 µM]
O=C(CSc1nc2ccccc2s1)NNC(=S)Nc1ccc(Br)cc1,5.01 µM (active),
COc1ccc(NC(=O)C(c2ccc(OC)cc2)N(C)C(=O)CNC(C)=O)cc1 (stereo not drawn),inactive,
O=C(c1cc(C(F)(F)F)cc(C(F)(F)F)c1)N1CCC2(CC1)CCN(c1ccccn1)CC2,inactive,
O=C1N/C(=C\c2ccc(N3CCOCC3)c(F)c2)C(=O)N1Cc1ccccc1,inactive,
COC(=O)c1[nH]c(C)c(/C(O)=C2\C(=O)C(=O)N(CCN(C)C)C2c2cccs2)c1C (stereo not drawn),inactive,
Nc1ccc(N(c2ccccc2)c2ccc(N)cc2)cc1,7.08 µM (active),
Cc1ccc(C2=C(Cl)C(=O)C(c3ccc(C)cc3)=C(Cl)C2=O)cc1,1.58 µM (active),
Cc1c(C2CCN(CCc3ccccc3)CC2)noc1-c1ccc(Cl)cc1,inactive,
O=C(O)Cc1sc(-c2ccc(Cl)cc2)nc1-c1ccccc1,2 µM (active),
COC(=O)N1CCC2(CCN(C(=O)Nc3ccccc3)CC2)CC1,inactive,
COc1ccc(Oc2ncc3nc(C)c(=O)n(C)c3n2)cc1,inactive,
COc1ccc(CNc2ncnc3ccc(-c4ccccc4OC)cc23)c(OC)c1,0.398 µM (active),
NC(=NCc1ccccc1)NC(=O)c1nc(Cl)c(N)nc1N,inactive,
CN(C1CCCCC1)S(=O)(=O)c1ccc(NC(=S)NC(=O)c2cccs2)cc1,0.891 µM (active),
CCOC(=O)c1ccc(NC(=O)Nc2ccc3c4c(cccc24)C(=O)N3CC)cc1,20 µM (active),
c1csc(CNc2ncnc3ccc(-c4ccoc4)cc23)c1,,0.0121% [at 2.29 µM]
CO[C@@H]1COC(=O)C/C=C\[C@H](C)[C@@H](NS(=O)(=O)c2ccc(C)cc2)COC(=O)C/C=C\[C@@H]1C,,-12.8% [at 11.4 µM] and 11% [at 11.4 µM]
CSc1nsc(SCc2ccc(Cl)cc2)n1,0.355 µM (active),
CCC(CC)C(=O)NCCN1CCN(C(=O)C(CC)CC)CC1,inactive,
CCOc1ccc2ccccc2c1C(=O)N[C@@H]1C(=O)N2[C@@H]1SC(C)(C)[C@@H]2C(=O)O,,-13.4% [at 25.6 µM]
